The compounds below were run on Trichuris muris adult worms (assay: mean motility score (Paragon pixel variance) of adult worms (arbitrary units); higher = more motile worms, i.e. less anthelmintic effect; extreme values may be limits of the assay). Details: 100 µM; 24 h.
Procedure, shortened: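 Adult Trichuris muris worms were collected from infected NOD SCID mice and placed one per well in 96-well plates containing 100 μL RPMI-1640 with antibiotics and drug at 100 μM (1% v/v DMSO), then incubated for 24 h at 37°C and 5% CO2. Each plate was filmed on an automated phenotyping platform, capturing 200 frames 100 ms apart. The motility score came from Paragon pixel-variance analysis and was averaged over replicate wells. Every drug was tested with three worms in three wells on three separate occasions, alongside vehicle and positive controls.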
For `Cc1ccc(S(=O)(=O)O)cc1.Clc1cccc(Cl)c1NC1=NCCN1` [clonidine p-toluenesulfonic acid], the mean motility score was 3620. Work on `CC(=O)O[C@]1(C(C)=O)CC[C@H]2[C@@H]3C=C(Cl)C4=CC(=O)CC[C@]4(C)[C@H]3CC[C@@]21C` [chlormadinone acetate] yielded a mean motility score of 2750. `CN1CCN(CC/C=C2/c3ccccc3Sc3ccc(S(=O)(=O)N(C)C)cc32)CC1` [thiothixene] showed a mean motility score of 1030. With `Cc1cc(Nc2ncc(Cl)c(Nc3ccccc3S(=O)(=O)C(C)C)n2)c(OC(C)C)cc1C1CCNCC1` [ceritinib] the mean motility score was 1.33.
